ChEMBL document CHEMBL1157539, “Thousands of chemical starting points for antimalarial lead identification” (Nature, 2010)

What follows are compounds tested on HepG2 (assay: GSK_TCMDC: Percent inhibition of human HepG2 cell line. Test compounds present at 10uM.).
Assay type: functional

SMILES	Inhibition
Cc1ccccc1OCC(=O)Nc1ccc(-c2nc3cc4ccccc4cc3[nH]2)cc1	24%
O=C1COc2ccc3ccccc3c21	0%
C=CCNS(=O)(=O)c1ccc(NC(=O)C(C)Oc2ccc([N+](=O)[O-])cc2)cc1 (centres undefined)	14%
Cc1cc(OCC2CCCN(c3ncc(C(=O)NC4CC4)cc3Cl)C2)ccc1F (centres undefined)	3%
CC1(C)N=C(N)N=C(N)N1c1ccc(Oc2ccccc2)cc1.Cl	13%
CS(=O)(=O)Nc1ccc(OCCCCCCOc2ccc(NS(C)(=O)=O)cc2)cc1	3%
CCn1cc(CN2C(=O)C(c3ccccc3)(c3ccccc3)N=C2N)cn1.O=CO	7%
CCNc1cc(C(=O)NC(Cc2ccccc2)C(O)CNC(C)(C)CCCC(C)C)c(F)c(N2CCCS2(=O)=O)c1.O=CO (centres undefined)	0%
COc1ccccc1CNc1ncc(-c2ccsc2)c(-c2nccs2)n1	14%
